Laboratory results from PubChem BioAssay AID488922 (Johns Hopkins Ion Channel Center, 2010).
The whole screen tested about 310,000 compounds, of which about 3,800 (1.2%) were called active. This is one part of a sample in which actives are shown more often than they occur.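 The calls were made as follows: active = ratio B-score over 3 SD below the library mean, with starting fluorescence within 5 SD of its mean; inactive = the rest, inconclusive results apart.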

Target: Potassium channel subfamily K member 9 (Homo sapiens) (UniProt Q9NPC2)
Sequence (Q9NPC2 whole entry, looked up): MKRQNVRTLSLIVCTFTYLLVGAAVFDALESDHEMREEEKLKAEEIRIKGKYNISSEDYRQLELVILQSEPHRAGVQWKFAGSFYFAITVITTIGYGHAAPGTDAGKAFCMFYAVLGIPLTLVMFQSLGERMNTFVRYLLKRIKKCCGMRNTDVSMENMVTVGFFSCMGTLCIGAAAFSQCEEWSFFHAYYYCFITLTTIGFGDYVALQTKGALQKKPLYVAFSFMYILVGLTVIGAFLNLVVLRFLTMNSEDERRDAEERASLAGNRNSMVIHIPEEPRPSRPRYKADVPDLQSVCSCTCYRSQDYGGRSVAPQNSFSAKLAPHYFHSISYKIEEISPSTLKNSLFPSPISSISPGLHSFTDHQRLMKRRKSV
Assay: blockers of human TASK-3 (KCNK9) channel – HEK293 cells, thallium flux, primary screen (AID 488922);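 as to B-score: negative B-score means less thallium flux so channel inhibition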
Settings: HEK293 KCNK9, FluxOR thallium flux fluorescence, at 10 µM; active compounds read low

B-score, active:
CCC1=NN(C(=O)Cc2ccc([N+](=O)[O-])cc2)C(O)(c2ccc(Br)cc2)C1 (centres undefined) -9.93, CCCCCn1c(=O)c(C(=O)OCC)c(Cl)c2ccccc21 -8.35, O=C(N/N=C/c1ccccn1)c1cccc(NC(=O)c2ccc(Cl)cc2)c1 -8.92, COc1ccc(-c2nc(CCNC(=O)c3ccc(Br)o3)cs2)cc1 -10.5, CCC/C=C(\CCC)C(NC(=O)Cc1ccccc1)c1ccc(C(=O)OC)cc1 (centres undefined) -13.9, CC(C)CCNC(=O)C(C)N(C(=O)Cn1nnc(-c2ccc(F)cc2)n1)C1CCCC1 (centres undefined) -8.61, COc1ccc(C(=O)Nc2ccccc2C(=O)N/N=C/c2ccc(O)c(OC)c2)cc1 -10.2, CC1CCN(C(=O)c2ccc(CSc3ccc(Cl)cc3)cc2)CC1 -8.16, COc1ccc(NC(=O)CN(C)CC(=O)Nc2cccc(C(F)(F)F)c2)cc1 -11.5, COc1cccc(NC(=S)N(CCc2c(C)[nH]c3ccccc23)Cc2ccco2)c1 -9.04, O=C(Nc1ccccc1Cl)/C(Cl)=C(\Cl)S(=O)c1ccccc1 (centres undefined) -6.6, Clc1ccc(COn2c(-c3ccc(Cl)cc3Cl)nc3ncccc32)cc1 -10.6, CN(CCC(=O)Nc1cc(S(=O)(=O)N(C)C)ccc1Cl)CC(=O)Nc1ccc(F)cc1 -12.2, CCc1ccccc1NC(=O)/C(=C/c1ccccc1)c1ccccc1 -8.86, CCOC(=O)C(C)Sc1nc2ccccc2c(=O)n1CC1CCCCC1 (centres undefined) -11.7, CCOc1ccc(C2c3[nH]c4ccccc4c3CCN2Cc2cccn2-c2ncccn2)cc1 (centres undefined) -9.89, COc1ccccc1N1CCN(C(=O)c2cc3c(-c4ccc(Cl)cc4)nn(C)c3s2)CC1 -13.6, Cc1cc(C)cc(C(=O)N2CCN=C2SCc2ccc([N+](=O)[O-])cc2)c1 -7.18

B-score, inactive:
CCCn1c(C(O)c2cc(OC)ccc2OC)nc2ccccc21 (centres undefined), Cc1ccc(C(=O)NC2CCN(C(=O)Nc3ccc(F)cc3)CC2)cc1, CCCCC(CC)CNC(=O)C(=O)C1C(=O)Nc2ccccc21 (centres undefined), CC1=NN(C(=O)Cc2ccc(C)cc2)C(O)(c2cccnc2)C1 (centres undefined), CCn1c(C(O)c2cc(OC)ccc2OC)nc2ccccc21 (centres undefined), Cc1cnc(NC(=O)c2ccccn2)s1, CC1(C)CC(=O)c2c(n(S(=O)(=O)c3ccccc3)c3ccc(NS(=O)(=O)c4ccccc4)cc23)C1, CC(c1ccccc1)n1c(NCCCn2ccnc2)nc2c1c(=O)[nH]c(=O)n2C (centres undefined), Cc1c(C(=O)N2CCCc3ccccc32)oc2ccccc12, COCc1cc(C(C)=O)ccc1OC, O=C(CNC(=O)c1ccc(F)cc1)c1ccccc1, Fc1ccc(/C=N/Nc2nc(-c3cccnc3)nc3ccccc23)cc1, CCOc1c(OC)cccc1C(=O)NCC1(c2ccccc2)CCCC1, CCN(CC)CC1(O)CCN(C(=O)c2ccc(Cl)c(Cl)c2)CC1, O=C(Nc1ccccc1)N1CCN(C(=O)Nc2ccccc2)CC1, COc1ccc(C(=O)CSc2nc(C)cc(C)n2)cc1[N+](=O)[O-], O=C(Nc1ccccc1)O/N=C1/CCCc2occc21, CCn1ccnc1CNC(=O)CC1C(=O)NCCN1Cc1ccc(F)cc1Cl (centres undefined), COc1ccc2c3c(c(=O)oc2c1OCC(=O)C(C)(C)C)CCCC3, O=C(COc1ccc([N+](=O)[O-])cc1Cl)Nn1cnnc1, CCCCCC(=O)N1CCN(S(=O)(=O)c2ccc3c(c2)OCCCO3)CC1, COc1ccccc1NC(=O)C1CCCN1S(=O)(=O)c1ccc(Cl)cc1 (centres undefined), CCCC(c1nnnn1C(C)(C)C)N1CCN(Cc2ccccc2)CC1 (centres undefined), CC1CCN(S(=O)(=O)c2nnc(NC(=O)COc3ccccc3F)s2)CC1, O=C(NCc1ccncc1)c1ccc(NS(=O)(=O)c2cccc([N+](=O)[O-])c2)cc1, Cc1cc(C)nc(SCC(=O)c2ccc(Cl)cc2)n1, Cc1ccnc(NC(=O)Cn2ccc([N+](=O)[O-])n2)c1, COC(=O)c1sccc1NC(=O)c1cc(OC)c(OC)c(OC)c1, Cc1ccc2c(c1)N(CC(=O)N1CCC(O)CC1)C(=O)CO2, O=C(c1cccc([N+](=O)[O-])c1)N1CCN(Cc2ccccc2)CC1, Cc1cccc(NC(=O)CSc2nnc(CCCCCNC(=O)OC(C)(C)C)o2)c1C, O=c1c2c3c(sc2n(CCN2CCCC2)c(=O)n1Cc1ccccc1)CCCCC3, CC1CCCN(CC(=O)Nc2cc(Cl)ccc2Oc2ccccc2)C1 (centres undefined), C/C=N/NC(=O)CCCC(=O)N/N=C/C, CC1=C(C(=O)OC(C)(C)C)C(c2ccc(Br)cc2)NC(=O)N1CCCC(=O)O (centres undefined), Cc1c(C(=O)NC2CCCCC2)oc2ccccc12, COc1cccc(-c2coc3cc4oc(=O)c(CC(=O)O)c(C)c4cc23)c1, COCCCNC(=S)N1CCN(c2nc(-c3cccc(OC)c3)cs2)CC1, Cc1ccc(S(=O)(=O)N(C)CC(=O)NCCc2c[nH]c3ccccc23)cc1, CCc1noc(C)c1C(=O)Nc1nc(-c2ccccc2)cs1, O=C(N/C(=C\c1ccc(O)cc1)C(=O)N1CCCCC1)c1ccccc1, Cc1ccc(OCc2nc3ccccc3n2C)cc1, Cc1ccc(-c2csc(N3CCN(c4cc5c(cc4Cl)nc(-c4ccncc4)n5CCOCCO)CC3)n2)cc1, O=C(Nc1ccccc1N1CCCC1)c1ccc2ccccc2c1, OC(c1ccc(Cl)cc1)C(CN1CCOCC1)c1ccccc1 (centres undefined), OCCCNc1nc(-c2ccccc2)c2cc(Cl)ccc2n1, Cc1ccnc(SCCn2c(N(C)Cc3ccccc3)nc3c2c(=O)n(C)c(=O)n3C)n1, Oc1ccccc1CN1CCN(C(c2ccccc2)c2ccccc2)CC1, CC(=O)N[C@@H](C)C(=O)N1CCC(n2nccc2NC(=O)CCCc2ccccc2)CC1, CCOC(=O)c1ccc(S(=O)(=O)N(CCO)Cc2cc3cc(OC)c(OC)cc3[nH]c2=O)cc1, CCN(C(=O)c1ccc(Br)cc1)c1ccccc1, O=C(COC(=O)c1ncc(Cl)c(Cl)c1Cl)NC1CCS(=O)(=O)C1 (centres undefined), Oc1ccccc1N1CCN(c2ncnc3sc(-c4ccccc4)cc23)CC1, Cn1nc(C(F)(F)F)c2cc(C(=O)N3CCOCC3)sc21, CC(C)(C)n1nnnc1C(c1ccc(Cl)cc1)N1CCSCC1 (centres undefined), COc1cccc(NC(=O)CN(C)CC(=O)Nc2ccc3c(c2)CCC3)c1, Cc1cccc(C)c1NC(=S)N(Cc1cccnc1)Cc1ccccc1Cl, COc1ccccc1N1CC(C(=O)Nc2nnc(SCC(=O)NCC3CCCO3)s2)CC1=O (centres undefined), COc1ccc(Nc2ncnc3sc(C)cc23)cc1, c1ccc(CCn2nnnc2CN2CCN(C3CCCC3)CC2)cc1, CCOc1ccc(NS(=O)(=O)c2ccc(C(=O)NC3CCN(Cc4ccccc4)CC3)cc2)cc1, Cc1ccc(N/N=C2\COC(C)(C)CC2=O)cc1, CC(=O)c1ccc(NC(=O)CCNS(=O)(=O)c2cc(Br)cnc2N)cc1, CCCCCOC(=O)C1=C(C)Nc2nnnn2C1c1ccc(OC)c(OC)c1OC (centres undefined), CCOc1ccc(NC(=O)CN(C)C(=O)COc2cccc(CC)c2)cc1OCC, COc1cccc(CNc2nc3nc4c(c(=O)n3[nH]2)CCC4)c1, Brc1ccc(-c2csc(N/N=C/c3ccc4c(c3)OCO4)n2)cc1, COc1ccc(-c2nc3cc([N+](=O)[O-])ccc3o2)cc1OC, Cc1cccc(C(=O)NCc2nnc(SC(C)C(=O)Nc3nnc(C)s3)n2C)c1 (centres undefined), CC(C)CC(CO)N1CCN(C(=O)c2ccc(Cl)cc2Cl)CCC1=O (centres undefined), Cc1ccc(S(=O)(=O)N(CC(=O)Nc2cccnc2)c2ccc(Br)cc2)cc1, CC(CC(=O)Nc1cc(C(F)(F)F)ccc1Cl)c1ccccc1 (centres undefined), O=C(CSc1nnc(-c2cccnc2)n1Cc1ccco1)c1ccc(Cl)c(Cl)c1, COc1ccc(-c2csc3ncnc(N4CCN(S(=O)(=O)c5cccc(F)c5)CC4)c23)cc1, CCOC(=O)N1CCC(N(CCOC)C(=O)Nc2ccc(C)c(C)c2)CC1, O=C1CCCC(O)=C1N=Nc1ccc2ncsc2c1, COc1ccc(C2=NS(=O)(=O)N(C)C(C(=O)N3CCCCC3)=C2)cc1, CC(C)(C)c1ccc(C(=O)NCc2ccco2)cc1, Cc1ccc(OCCCn2c(=O)oc3ccccc32)cc1, CCc1ccc(C(CNc2nc(C(F)(F)F)nc3ccccc23)N(C)C)cc1 (centres undefined), CC(=O)Nc1ccc(S(=O)(=O)NNC(=O)CCc2ccccc2)cc1, CCCCn1c(N)c(N(CC(C)C)C(=O)c2ccc(Br)o2)c(=O)[nH]c1=O, COc1ccccc1CC(=O)NCCc1c[nH]c2ccccc12, O=C(Nc1cccnc1)c1cc([N+](=O)[O-])ccc1Cl, O=[N+]([O-])/C=C1\CCCCCN1, C=C(C)CSc1nc(N)c2c3c(sc2n1)CCC3
